The whole screen tested about 69,000 compounds, of which about 8,600 (12%) showed an effect of 50% or more. This is one part of a sample in which strong results are shown more often than they occur.
These molecules were tested on Plasmodium berghei (assay: Screen against P. berghei liver stage (PbLuc), transformed with Luciferase, at 10uM). Conditions: tested at 10 uM.
Type: functional, HepG2

Structure (SMILES) | INHIBITION [%]
COc1ccc(NC2(C(=O)N3CCCn4cncc4C3)CCCC2)cc1 | 18.5
CCn1nc2c(cc1=O)CN(CC(=O)Nc1nc(C)c(C)s1)CC2 | -0.188
CC(C)(C)c1nc2cc(NC(=O)Cn3ccc(=O)[nH]c3=O)ccc2o1 | 20
CCS(=O)(=O)N1CCc2c(COCCN(C)C)cncc2C1 | 24
CCCNC(=O)c1cccc(CNCc2csc(C(C)(C)C)n2)c1 | 77.4
CC(C)Cc1cc(NC(=O)c2ccccc2)n(C)n1 | 10
CC(C)COc1cncc(N2CCCN(c3ncccn3)CC2)n1 | 50.4
CS(=O)(=O)N[C@@H]1CCO[C@]2(CCN(C(=O)C3=CCCC3)C2)C1 | 21
O=C1CC(c2ccncc2)C2(CCN(C(=O)c3ccc[nH]3)CC2)N1 (stereo not given) | 33.5
CC[C@@H]1N(Cc2ccc(C)s2)CCC[C@]12CCC(=O)N2C | -24.5
CCN(Cc1cnc(C)cn1)C1CCN(c2ccccc2)C1=O (stereo not given) | 15.2
Cc1c(Br)cc2c(c1C)OCC(N(C)C)C2=O (stereo not given) | 24.8
COCCNC(=O)NC1(c2nc(-c3ccncc3)no2)CCCCC1 | 56.3
CN(CCOc1ccc(Cl)cc1)Cc1ccc(S(=O)(=O)N(C)C)o1 | 51
CN(C)CCOCC1CN(Cc2ccc(F)cc2)Cc2nnn(C)c21 (stereo not given) | 33.2
Cc1ccc(CC2COc3ccccc3C2)c(N)n1 (stereo not given) | -6.18
Cc1cc(C)n(CC2CCCN2CCC(=O)Nc2cc(C)on2)n1 (stereo not given) | 11.4
O=C(CS(=O)(=O)Cc1ccc(F)cc1)NC1CCCCNC1=O (stereo not given) | -90.9
CCC1=N[C@@]2(CC[C@@H]3CN(Cc4ccc(C)cc4)C[C@@H]32)C(=O)N1C | 34.9
CC(=O)N1CCCC(c2ccc(Nc3nc(C)cc(C)n3)cn2)C1 (stereo not given) | 33.5
COC(=O)C(CNC(=O)Nc1nncs1)Cc1cccc(C)c1 (stereo not given) | 76.8
O=C(CCc1ccc(Cl)s1)N1CCCC(N2CCNC2=O)C1 (stereo not given) | 30
Cc1cc(NCCO)nc(N2CCC(Cc3ccccc3)CC2)c1C#N | 29.1
COc1cc(N2C[C@@H]3COC[C@]3(COc3cccnc3)C2)ncn1 | 42.1
COCCC(=O)N1CCCC1c1nc(O)cc(C(C)C)n1 (stereo not given) | 23.2
CN(C)Cc1cc(C2CCN(C(=O)C3CC34CCC4)CC2)nn1C (stereo not given) | 8.53
Cc1c(Cl)c(C(=O)NCc2ccc(F)cc2)nn1C | -6.18

Structure (SMILES) | INHIBITION [%]
CC(C)N1CCC2(CC1)C[C@@H](O)[C@H](c1ccccc1)NC2=O | 40
N#Cc1cccc(N2CCCC3(C2)CN(c2ncc(F)cn2)CCO3)n1 (stereo not given) | 8.31
Cc1cc2n(n1)CC(CNCc1ccc(-n3cccn3)cc1)CN2 (stereo not given) | 6.35
O=C(CC1CCCC1)N1CCN2C[C@@H](CO)[C@H](c3ccccc3)[C@H]2C1 | -16.4
CC(=O)NCCc1ccc(S(=O)(=O)Nc2cc(F)ccc2C)s1 | -12.2
COc1ccc(C2CC(=O)Oc3cc(C)[nH]c(=O)c32)c(OC)c1 (stereo not given) | 45.7
CCOc1ccc2ccccc2c1CNCC1CCS(=O)(=O)C1 (stereo not given) | 57.3
CCO[C@H]1CO[C@@]2(CCCN(S(=O)(=O)c3ccccc3)C2)C1 | 23.9
CNS(=O)(=O)c1cccc(CNC(=O)c2cnn(C)c2C)c1 | 11.3
CN1CCN(c2cc(CNC(=O)c3cccnc3O)ccn2)CC1 | 18.36
COc1cc(COCC2CCN(Cc3ccccn3)CC2)cc(OC)c1 | 6.54
CC(CC(=O)N1CCCN(Cc2nccn2C)CC1)n1cccc1 (stereo not given) | 18.9
CN(C)c1ncccc1CNC(=O)NCc1ccc(Cl)s1 | -10.1
O=C(NCC(CO)Cc1ccc(Cl)cc1)c1ccncc1F (stereo not given) | -11.1
COc1cc(C(=O)N2C[C@@H]3CC[C@H]2CN(Cc2cscn2)C3)ccn1 | -16.3
O=C(Cn1ccnc1)N(CCO)CCSc1ccc(Cl)cc1 | 9.41
Cc1nc(C)c(C(=O)NCc2nc3cccc(C)c3n2C)o1 | 88.8
CN(C)c1cc(CNCc2cccc3c2OCCO3)ccn1 | 52.1
CCCNC(=O)C1CCN(Cc2csc(CC)n2)CC1 | 15.3
c1ccc(Cc2noc(CN(Cc3cccs3)CC3CCCO3)n2)cc1 (stereo not given) | 15.3
CCN1CCN(C)C2(CCN(C(=O)CC(F)(F)F)CC2)C1=O | 71.3
c1cnc(N2C[C@H]3CC[C@@H](C2)N(Cc2ccsc2)C3)nc1 | 15.7
Cc1cc(C2CCCN(C(=O)Cc3csc(C(C)C)n3)C2)n[nH]1 (stereo not given) | -23.8
CC(C)c1ncncc1C(=O)NCCN1CCCCCC1 | 35.4
c1cncc(COC[C@@H]2CCC[C@@]23CNCCO3)c1 | 24
CC(C)Cc1nc(OCC(N)=O)c(C#N)c2c1CCCC2 | 51
CC(=O)Nc1c(C)noc1C=Cc1ccc(C)c(S(=O)(=O)NC2CC2)c1 | 11.6

Structure (SMILES) | INHIBITION [%]
Cc1noc(C(C)C)c1C(=O)NS(=O)(=O)c1ccc2c(c1)OCCCO2 | 7.9
CCCc1ccc(S(=O)(=O)Nc2ccc(=O)n(C)c2)cc1 | 81.1
CC(C)(NC(=O)c1cnc(-c2ccccc2F)s1)C(N)=O | -8.9
Cn1nc(C2CCCN2)c2c(C(=O)NC3CC3)cc(C3CC3)nc21 (stereo not given) | 40
CS(=O)(=O)N1CC[C@@H]2O[C@@H](COCC(=O)N3CCCC3)CC[C@@H]21 | 1.9
Cc1cc(O)nc(C2CN(CCC(F)(F)F)CCO2)n1 (stereo not given) | -6.92
COCc1nc(C(=O)NS(=O)(=O)c2ccc(F)c(F)c2)cs1 | 21.1
CC(C)N(C)Cc1cc(=O)n2c(n1)CN(C(=O)c1cnccn1)CCC2 | 33.5
c1ccc(CN2CCc3nnc(CN4CCCCC4)n3CC2)nc1 | -2.84
Cc1nccn1CCC1CCN(C2CCC3(CCNCC3)CC2)CC1 | 12.1
CC(=O)N1CCCn2nc(CNS(=O)(=O)N3CCC(C)CC3)cc2C1 | 15.7
COCCCNC(=O)CN1CCSC(c2ccccc2)C1 (stereo not given) | 3.88
Cc1csc([C@@H]2C[C@@H]3CCN(Cc4cc(C)on4)C[C@H]3O2)n1 | 26.7
Cn1ccc(C(=O)NCC2(O)CCN(c3cnccn3)C2)n1 (stereo not given) | 16.95
CN(C)C(=O)COC[C@@]12CCC[C@@H]1CN(C1CCCC1)C2 | -25.7
CCN(CC)c1ccc(C(=O)N2CCCC(n3cncn3)C2)cn1 (stereo not given) | -12.7
Cc1cc(C)n(CC2CCCCN2C(=O)c2ccc3c(c2)OCO3)n1 (stereo not given) | 5.97
CN(C)CCn1c2c(ccc1=O)CCN(Cc1cnn(C)c1)CC2 | -3.26
O=C(c1cc2c(s1)CCN2C(=O)C1CC1)N1CCCC1 | 23.3
CCn1nc(C)c2c1cnn2CCNS(=O)(=O)c1cccs1 | 60.7
Cc1cnc(C(=O)N2CCc3ncnc(-c4cnn(C)c4)c3CC2)cn1 | -3.33
COc1ccc(N(c2ccccc2)c2ccc(C(=O)O)s2)cc1 | 66.4
CC(=O)N[C@@H]1CN(Cc2ccc(F)cc2F)C[C@H]1c1ccc(C)o1 | -14.1
CCn1ccc(NC(=O)C2CCC(=O)N2Cc2ccc(C)o2)n1 (stereo not given) | -20.8
CN(Cc1cn2c(n1)CN(C(=O)CC1CC1)CC2)Cc1ccco1 | 30.1
CCOCCCNC(=O)C1(C)CCC(=O)N1c1cc(OC)ccc1OC (stereo not given) | 28.3
CC(C)n1c(C(=O)N2CCCC2)nc2c1CCN(c1ncccn1)C2 | 33.4

Structure (SMILES) | INHIBITION [%]
CCc1ccc(CN(C/C=C/c2ccccc2)CCOC)nc1 | 52.9
Cn1ccnc1C(=O)NCc1cnc2n1CCN(CC1CC1)CC2 | -24.1
COCCNC(=O)[C@H]1C[C@H]2OCC[C@H]2N(Cc2ccoc2)C1 | 31.1
c1ccc2c(c1)COC1(CCCCC1)N2 | -30
O=C1N[C@H]2OCCC[C@H]2[C@H](c2ccccc2C(=O)O)N1 | -0.495
Cc1ncc2c(n1)CN(Cc1nc(-c3cccs3)no1)CC2 | 28.8
CCSc1cc(C(=O)NCCNC(=O)Cc2ccccc2)ccn1 | 26.9
O=C(CCN1C[C@H]2CC[C@@H]1C2)N1CCN(c2cccc(Cl)c2)C(=O)C1 | -6.94
Cc1nc(CN2CCN(C(=O)Cc3cccc(Cl)c3)CC2)no1 | -2.04
C[C@@H]1CN(Cc2nc(C(N)=O)no2)CC[C@@]1(O)C1CC1 | 6.26
Cc1cccc(NC(=O)C(C)Nc2cccc(CN3CCOC3=O)c2)c1 (stereo not given) | -18.15
CCc1cc(N(C)Cc2ncc[nH]2)nc(N2CCOCC2)n1 | 25.8
Cc1cc(NC(=O)CCNC(C)(C)c2nc(C)c(C)s2)no1 | 53.8
Cc1n[nH]c(C2CN(Cc3nnc(C4CC4)n3C)CCO2)n1 (stereo not given) | 33.7
Cc1cc(C(=O)N2CC[C@@]3(C[C@@H](NS(C)(=O)=O)CCO3)C2)no1 | 69.5
CC(C)N(C)CC(=O)N(C)C(c1cccc(F)c1)c1ccccn1 (stereo not given) | -55.4
CCOc1ccnc(NCc2nc(C)cc(C(F)(F)F)n2)n1 | 52.9
COCCN1CCN(Cc2cnc(C3(C)CCCCO3)nc2)CC1 (stereo not given) | 3.25
Cc1ccc(N2CC[C@H]3CN(C(=O)c4ccn(C)n4)C[C@H]3C2)nn1 | 75.6
O=c1oc2ccccc2n1CCN(CC1CCOC1)C1CC1 (stereo not given) | 51.3
COc1ccc(CC(=O)NCCNS(=O)(=O)c2ccc(C)cc2)cc1 | -57.5
OC(COCc1ccccc1F)CN1CCC(Cn2cccn2)CC1 (stereo not given) | 46.3
CNc1oc(-c2ccc(OC)c(S(=O)(=O)N(C)C)c2)nc1C#N | 8.46
Cc1nc(C)n(CC2CCCCN2CC(=O)NC(C2CC2)C2CC2)n1 (stereo not given) | -24.2

Reference: ChEMBL document CHEMBL4513216, “Probing the Open Global Health Chemical Diversity Library for Multistage-Active Starting Points for Next-Generation Antimalarials” (ACS Infect Dis, 2020)
